In the supplement of paper PMC6897291:
Where a name gives a salt, the structure may show the parent alone.

What follows are molecules tested on RIVA (assay: growth inhibition by drug plus 177Lu-lilotomab satetraxetan (1 - RLU/untreated control) (fraction); higher = stronger inhibition). Details: 10 nM; time (day): 6; 177Lu-lilotomab satetraxetan 0.5 ug/ml.
Method in brief: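 Plates pre-printed with the Selleck Cambridge Cancer Compound library at 10/100 nM (RIVA) or 10/1,000 nM (U-2932) received 3,000 cells/well. These cells had been washed after 18 h untreated or with a radiolabelled anti-CD37 antibody conjugate (~600 MBq/mg; 0.5 µg/ml RIVA, 1 µg/ml U-2932). Growth inhibition was obtained from RealTime-Glo luminescence in relation to untreated no-drug wells. Each daily read from day 3, taken after 1 h at 37°C, was converted as 1 − RLU/mean of 48 such wells per plate.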
In the case of `Nc1nc2[nH]cc(CCc3ccc(C(=O)N[C@@H](CCC(=O)O)C(=O)O)cc3)c2c(=O)[nH]1` [Pemetrexed], the “growth inhibition by drug plus 177Lu-lilotomab satetraxetan” value (“growth inhibition” for short) was 0.497.
For `COc1cc2nccc(Oc3ccc(NC(=O)Nc4cc(C)on4)c(Cl)c3)c2cc1OC` [Tivozanib (AV-951)], the “growth inhibition” value was 0.565.
With `CCC(=O)N1CCN(c2ccc(-n3c(=O)ccc4cnc5ccc(-c6cnc7ccccc7c6)cc5c43)cc2C(F)(F)F)CC1` [Torin 1] the “growth inhibition” value was 0.621.
With `COc1cccc2c1C(=O)c1c(O)c3c(c(O)c1C2=O)C[C@@](O)(C(=O)CO)C[C@@H]3O[C@H]1C[C@H](N)[C@@H](O)[C@H](C)O1` [Epirubicin Hydrochloride] the “growth inhibition” value was 0.863.
With `Clc1ccc(Nc2nnc(Cc3ccncc3)c3ccccc23)cc1` [Vatalanib dihydrochloride (PTK787)] the “growth inhibition” value was 0.534.
`COc1cc2nccc(Oc3ccc(NC(=O)C4(C(=O)Nc5ccc(F)cc5)CC4)cc3)c2cc1OC` [XL-184 free base (Cabozantinib)] was tested, and the “growth inhibition” value was 0.628.
In the case of `C[C@@H](O[C@H]1OCCN(Cc2n[nH]c(=O)[nH]2)[C@H]1c1ccc(F)cc1)c1cc(C(F)(F)F)cc(C(F)(F)F)c1` [Aprepitant (MK-0869)], the “growth inhibition” value was 0.488.
In the case of `COc1cc2c(cc1O)CC[C@@H]1[C@@H]2CC[C@]2(C)[C@@H](O)CC[C@@H]12` [2-Methoxyestradiol], the “growth inhibition” value was 0.552.
`CNCc1ccc(-c2[nH]c3cc(F)cc4c3c2CCNC4=O)cc1` was tested, and the “growth inhibition” value was 0.578.
In the case of `CC[C@@]1(O)C(=O)OCc2c1cc1n(c2=O)Cc2cc3c(CN(C)C)c(O)ccc3nc2-1` [Topotecan HCl], the “growth inhibition” value was 0.944.
In the case of `Nc1cc(C(F)(F)F)c(-c2cc(N3CCOCC3)nc(N3CCOCC3)n2)cn1`, the “growth inhibition” value was 0.48.
For `CC(C)(C)c1ccc(S(=O)(=O)/C=C/C#N)cc1`, the “growth inhibition” value was 0.581.
In the case of `C[C@]1(c2nc3c(C(N)=O)cccc3[nH]2)CCCN1` [ABT-888 (Veliparib)], the “growth inhibition” value was 0.518.
`Cc1ccc(NC(=O)c2ccc(CN3CC[C@H](N(C)C)C3)c(C(F)(F)F)c2)cc1Nc1nccc(-c2cncnc2)n1` [Bafetinib (INNO-406)] was tested, and the “growth inhibition” value was 0.658.
`C[C@]12CC[C@@H]3c4ccc(O)cc4CC[C@H]3[C@@H]1CCC2=O` [Estrone] was tested, and the “growth inhibition” value was 0.601.
In the case of `O=C(c1ccc(OCCN2CCCCC2)cc1)c1c(-c2ccc(O)cc2)sc2cc(O)ccc12` [Evista (Raloxifene Hydrochloride)], the “growth inhibition” value was 0.525.
`CCN(CC)CCNC(=O)c1c(C)[nH]c(/C=C2\C(=O)Nc3ccc(F)cc32)c1C` [Sunitinib Malate (Sutent)] was tested, and the “growth inhibition” value was 0.49.
`CCOc1ccc(Nc2nc(-c3c(C)nc4ccccn34)cs2)cc1` was tested, and the “growth inhibition” value was 0.62.
In the case of `C=CC(=O)N1CCC[C@@H](n2nc(-c3ccc(Oc4ccccc4)cc3)c3c(N)ncnc32)C1`, the “growth inhibition” value was 0.853.
In the case of `CS(=O)(=O)c1cccc(CNc2nc(Nc3ccc4c(c3)CCC(=O)N4)ncc2C(F)(F)F)c1`, the “growth inhibition” value was 0.567.
`CC(NC(=O)c1ccccc1/N=C/c1c(O)ccc2ccccc12)c1ccccc1` (stereo not drawn) [Sirtinol] was tested, and the “growth inhibition” value was 0.526.
With `CN(Cc1cnc2nc(N)nc(N)c2n1)c1ccc(C(=O)N[C@@H](CCC(=O)O)C(=O)O)cc1` [Abitrexate (Methotrexate)] the “growth inhibition” value was 0.521.
In the case of `OCCn1cc(-c2cnc3nnn(Cc4ccc5ncccc5c4)c3n2)cn1`, the “growth inhibition” value was 0.603.
For `COc1cc(Nc2ncc(F)c(Nc3ccc4c(n3)NC(=O)C(C)(C)O4)n2)cc(OC)c1OC` [R406(free base)], the “growth inhibition” value was 0.605.
In the case of `COc1cccc2c1C(=O)c1c(O)c3c(c(O)c1C2=O)C[C@@](O)(C(=O)CO)C[C@@H]3O[C@H]1C[C@H](N)[C@H](O)[C@H](C)O1` [Doxorubicin (Adriamycin)], the “growth inhibition” value was 0.933.
`CN(NC(=O)CC(=O)NN(C)C(=S)c1ccccc1)C(=S)c1ccccc1` [Elesclomol] was tested, and the “growth inhibition” value was 0.974.
With `CN(C)CCOc1ccc(/C(=C(/CCCl)c2ccccc2)c2ccccc2)cc1` [Toremifene Citrate (Fareston, Acapodene)] the “growth inhibition” value was 0.733.
`CN1CCN(CCOc2cc(OC3CCOCC3)c3c(Nc4c(Cl)ccc5c4OCO5)ncnc3c2)CC1` [Saracatinib (AZD0530)] was tested, and the “growth inhibition” value was 0.537.
For `CC(C)C[C@H](NC(=O)[C@H](Cc1ccccc1)NC(=O)c1cnccn1)B(O)O` [Bortezomib (Velcade)], the “growth inhibition” value was 0.98.
For `Cn1cncc1[C@@](N)(c1ccc(Cl)cc1)c1ccc2c(c1)c(-c1cccc(Cl)c1)cc(=O)n2C` [Tipifarnib (Zarnestra)], the “growth inhibition” value was 0.489.
In the case of `COC(=O)c1ccc2c(C(=Nc3ccc(N(C)C(=O)CN4CCN(C)CC4)cc3)c3ccccc3)c(O)[nH]c2c1` [BIBF1120 (Vargatef)], the “growth inhibition” value was 0.479.
For `CC[C@@H]1/C=C(\C)C[C@H](C)C[C@H](OC)[C@H]2O[C@@](O)(C(=O)C(=O)N3CCCC[C@H]3C(=O)O[C@H](/C(C)=C/[C@@H]3CC[C@H](Cl)[C@H](OC)C3)[C@H](C)[C@@H](O)CC1=O)[C@H](C)C[C@@H]2OC` [Pimecrolimus], the “growth inhibition” value was 0.701.
For `CN(C)CCOc1ccc(-c2nc(-c3ccncc3)c(-c3ccc4c(c3)CC/C4=N\O)[nH]2)cc1`, the “growth inhibition” value was 0.556.
For `COc1ccc(CCN2CCN(CCCc3ccccc3)CC2)cc1OC`, the “growth inhibition” value was 0.385.
In the case of `CNC(=O)c1cc(Oc2ccc(NC(=O)Nc3cc(C(C)(C)C)nn3-c3ccc4ncccc4c3)c(F)c2)ccn1` [DCC-2036 (Rebastinib)], the “growth inhibition” value was 0.613.
With `CCC(C)(C)C(=O)O[C@H]1C[C@@H](C)C=C2C=C[C@H](C)[C@H](CC[C@@H]3C[C@@H](O)CC(=O)O3)[C@H]21` [Simvastatin (Zocor)] the “growth inhibition” value was 0.582.
In the case of `CCc1ccc(CCOc2ccc(CC3SC(=O)NC3=O)cc2)nc1` (stereo not drawn) [Pioglitazone (Actos)], the “growth inhibition” value was 0.598.
For `O=C(O)C(Cc1c[nH]c2ccccc12)N1C(=O)c2ccccc2C1=O` (stereo not drawn), the “growth inhibition” value was 0.497.
